The results in this text go back to PMC12864922, “TDP-43 directly inhibits mRNA accumulation in neurites through modulation of mRNA stability”.

B1: ENSMUSG00000058297.14|Spock2|167:171;175:188;197:208;222:228;237:246;252:260 (ssRNA)
RNA: GGGAGUUCUACAGUCCGACGAUCGCUUCGAUAUCCGCAUGCUAUGAUGGAGGCUACAUCUGGUAGAUAGCCCUCGACGGCCUCGGCAGGCCAGGGUGCCGACGGCCAGAAAGACAGGCCAGAAGAGACCUGGACAACAGCAGGCAACUUAGCAAAUGGAUCCGGAAGUCAGUGCGGAGGACCCUGGCUCCAGUGGGGGAGGACUGGGGACACACGCUACACACAUACACACAUAUGAGAACACACACAUACAUGUGAGAUGUGACACACACAUGUGAGAACACACAUACUGAGAACACACACACUCUUGCGGUCGCACUAGUGUGGAAUUCUCGGGUGUCAAGG
B2: ENSMUSG00000058297.2|Spock2|239:243;247:260 (ssRNA)
RNA: GGGAGUUCUACAGUCCGACGAUCGCUUCGAUAUCCGCAUGCUAUGAGGAAGAAAAGGAGACAGAAGAGGCAGGGGAGGAGGCCGAGGAGGAGGAGGGUGAGGCGGGUGAGGCAGAUGAUGGAGGCUACAUCUGGUAGAUAGCCCUCGACGGCCUCGGCAGGCCAGGGUGCCGACGGCCAGAAAGACAGGCCAGAAGAGACCUGGACAACAGCAGGCAACUUAGCAAAUGGAUCCGGAAGUCAGUGCGGAGGACCCUGGCUCCAGUGGGGGAGGACUGGGGACACACGCUACACACAUACACACCUCUUGCGGUCGCACUAGUGUGGAAUUCUCGGGUGUCAAGG
B3: ENSMUSG00000058297.16|Spock2|155:159;163:176;185:196;210:216;225:234;240:260 (ssRNA)
RNA: GGGAGUUCUACAGUCCGACGAUCGCUUCGAUAUCCGCAUGCUACAUCUGGUAGAUAGCCCUCGACGGCCUCGGCAGGCCAGGGUGCCGACGGCCAGAAAGACAGGCCAGAAGAGACCUGGACAACAGCAGGCAACUUAGCAAAUGGAUCCGGAAGUCAGUGCGGAGGACCCUGGCUCCAGUGGGGGAGGACUGGGGACACACGCUACACACAUACACACAUAUGAGAACACACACAUACAUGUGAGAUGUGACACACACAUGUGAGAACACACAUACUGAGAACACACACACACACACACACACUCUUGCGGUCGCACUAGUGUGGAAUUCUCGGGUGUCAAGG
B4: ENSMUSG00000058297.3|Spock2|233:237;241:254 (ssRNA)
RNA: GGGAGUUCUACAGUCCGACGAUCGCUUCGAUAUCCGCAUGCUAAGAAAAGGAGACAGAAGAGGCAGGGGAGGAGGCCGAGGAGGAGGAGGGUGAGGCGGGUGAGGCAGAUGAUGGAGGCUACAUCUGGUAGAUAGCCCUCGACGGCCUCGGCAGGCCAGGGUGCCGACGGCCAGAAAGACAGGCCAGAAGAGACCUGGACAACAGCAGGCAACUUAGCAAAUGGAUCCGGAAGUCAGUGCGGAGGACCCUGGCUCCAGUGGGGGAGGACUGGGGACACACGCUACACACAUACACACAUAUGACUCUUGCGGUCGCACUAGUGUGGAAUUCUCGGGUGUCAAGG
B5: ENSMUSG00000058297.11|Spock2|185:189;193:206;215:226;240:246;255:260 (ssRNA)
RNA: GGGAGUUCUACAGUCCGACGAUCGCUUCGAUAUCCGCAUGCUAUGAGGCGGGUGAGGCAGAUGAUGGAGGCUACAUCUGGUAGAUAGCCCUCGACGGCCUCGGCAGGCCAGGGUGCCGACGGCCAGAAAGACAGGCCAGAAGAGACCUGGACAACAGCAGGCAACUUAGCAAAUGGAUCCGGAAGUCAGUGCGGAGGACCCUGGCUCCAGUGGGGGAGGACUGGGGACACACGCUACACACAUACACACAUAUGAGAACACACACAUACAUGUGAGAUGUGACACACACAUGUGAGAACACACCUCUUGCGGUCGCACUAGUGUGGAAUUCUCGGGUGUCAAGG
B6: ENSMUSG00000058297.16|Spock2 (ssRNA)
RNA: GGGAGUUCUACAGUCCGACGAUCGCUUCGAUAUCCGCAUGCUACAUCUGGUAGAUAGCCCUCGACGGCCUCGGCAGGCCAGGGUGCCGACGGCCAGAAAGACAGGCCAGAAGAGACCUGGACAACAGCAGGCAACUUAGCAAAUGGAUCCGGAAGUCAGUGCGGAGGACCCUGGCUCCAGUGGGGGAGGACUGGGGAGUGUGGCUUGUGUGUAUGUGUGAUAUGAGAUGUGUGUGUAUGAUGUGAGAUGUGAGUGUGUGAUGUGAGAUGUGUGUAUGUGAGAUGUGUGUGUGUGUGUGUGUGUCUCUUGCGGUCGCACUAGUGUGGAAUUCUCGGGUGUCAAGG
B7: ENSMUSG00000058297.11|Spock2 (ssRNA)
RNA: GGGAGUUCUACAGUCCGACGAUCGCUUCGAUAUCCGCAUGCUAUGAGGCGGGUGAGGCAGAUGAUGGAGGCUACAUCUGGUAGAUAGCCCUCGACGGCCUCGGCAGGCCAGGGUGCCGACGGCCAGAAAGACAGGCCAGAAGAGACCUGGACAACAGCAGGCAACUUAGCAAAUGGAUCCGGAAGUCAGUGCGGAGGACCCUGGCUCCAGUGGGGGAGGACUGGGGAGUGUGGCUUGUGUGUAUGUGUGAUAUGAGAUGUGUGUGUAUGAUGUGAGAUGUGAGUGUGUGAUGUGAGAUGUGUGCUCUUGCGGUCGCACUAGUGUGGAAUUCUCGGGUGUCAAGG
B8: ENSMUSG00000058297.15|Spock2 (ssRNA)
RNA: GGGAGUUCUACAGUCCGACGAUCGCUUCGAUAUCCGCAUGCUAAGGCUACAUCUGGUAGAUAGCCCUCGACGGCCUCGGCAGGCCAGGGUGCCGACGGCCAGAAAGACAGGCCAGAAGAGACCUGGACAACAGCAGGCAACUUAGCAAAUGGAUCCGGAAGUCAGUGCGGAGGACCCUGGCUCCAGUGGGGGAGGACUGGGGAGUGUGGCUUGUGUGUAUGUGUGAUAUGAGAUGUGUGUGUAUGAUGUGAGAUGUGAGUGUGUGAUGUGAGAUGUGUGUAUGUGAGAUGUGUGUGUGUGUGUCUCUUGCGGUCGCACUAGUGUGGAAUUCUCGGGUGUCAAGG
B9: ENSMUSG00000058297.15|Spock2|161:165;169:182;191:202;216:222;231:240;246:260 (ssRNA)
RNA: GGGAGUUCUACAGUCCGACGAUCGCUUCGAUAUCCGCAUGCUAAGGCUACAUCUGGUAGAUAGCCCUCGACGGCCUCGGCAGGCCAGGGUGCCGACGGCCAGAAAGACAGGCCAGAAGAGACCUGGACAACAGCAGGCAACUUAGCAAAUGGAUCCGGAAGUCAGUGCGGAGGACCCUGGCUCCAGUGGGGGAGGACUGGGGACACACGCUACACACAUACACACAUAUGAGAACACACACAUACAUGUGAGAUGUGACACACACAUGUGAGAACACACAUACUGAGAACACACACACACACACUCUUGCGGUCGCACUAGUGUGGAAUUCUCGGGUGUCAAGG

Whole data set: some 9,900 sequences, median “r (bound/input frequency ratio)” near 0.7, cut for the highest 2% near 6.5. What follows is part of a selection rich in the highest values, with near analogues and random picks from the rest.

The target in this assay is TDP-43 (Homo sapiens, UniProt Q13148 1-414). The assay is described as follows: RNA Bind-n-Seq with designed 260-mer pool; 25 mM Tris-HCl, 150 mM KCl, 3 mM MgCl2, BSA (printed 500 mg/mL), 20 units/mL SUPERase IN; pH not stated; 500 nM RNA pool, 1 h, 4 C; TDP-43 5, 50, 500 nM; high values mean tight binding. To be noted: protein: recombinant; tags: SBP (GST cleaved off with PreScission; pGEX-GST-SBP). The gist of the method: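 In 25 mM Tris-HCl, 150 mM KCl, 3 mM MgCl2, BSA and SUPERase IN, 500 nM of an in vitro-transcribed 260-nt 3′ UTR oligo pool was incubated for 1 h at 4 °C with SBP-tagged TDP-43 (5, 50 or 500 nM) captured on streptavidin beads. RNA remaining after washes was biotin-eluted, reverse transcribed, PCR-amplified and sequenced. Binding, R, is the bound-sample abundance of each oligo, normalized to mapped reads, divided by its abundance in input. Each duplicate used a separate, independent protein batch.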
Chain of TDP-43 (Q13148 whole entry): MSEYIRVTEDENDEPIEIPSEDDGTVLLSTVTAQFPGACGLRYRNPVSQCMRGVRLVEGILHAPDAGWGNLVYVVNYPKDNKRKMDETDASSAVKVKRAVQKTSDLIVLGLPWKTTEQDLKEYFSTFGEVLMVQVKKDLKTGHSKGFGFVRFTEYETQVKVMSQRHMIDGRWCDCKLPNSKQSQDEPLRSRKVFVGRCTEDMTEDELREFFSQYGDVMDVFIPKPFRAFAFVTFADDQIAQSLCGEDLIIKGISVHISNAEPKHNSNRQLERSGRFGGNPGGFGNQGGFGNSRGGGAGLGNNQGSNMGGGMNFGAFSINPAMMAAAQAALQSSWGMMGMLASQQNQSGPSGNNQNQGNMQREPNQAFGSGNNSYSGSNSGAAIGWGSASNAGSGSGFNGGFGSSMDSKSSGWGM
On to B1, for which the binding signal is 1.95 R (bound/input frequency ratio). In the case of B2, the binding signal was 2.26 R (bound/input frequency ratio). For B3, the binding signal was 2.54 R (bound/input frequency ratio). For B4, the binding signal was 2.67 R (bound/input frequency ratio). Next, B5: 2.53 R (bound/input frequency ratio); B6: 7.85 R (bound/input frequency ratio). The same measure for B7: 8.12 R (bound/input frequency ratio). In the case of B8, the binding signal is 7.97 R (bound/input frequency ratio). The same measure for B9: 2.53 R (bound/input frequency ratio).
